Bioassay records: PubChem BioAssay, National Center for Advancing Translational Sciences (NCATS)
Shown are actives, neighbours in structure and some others; about 6% of the full set was active somewhere.
Tau FP inhib: tau fibrillization inhibition (FP) | K18 P301L tau heparin fibrillization, Alexa594 FP, 6 h | Potency, µM (highest dose often 57.7 µM), for the others: at the highest dose activity, negative = inhibition, actives largely listed as inhibitors | 280,000 tested, 0.39% active | AID 1468; further: nearly all actives have a fitted effect of over 55% in size
Target sequence (P10636 561-689 P618L limits assumed): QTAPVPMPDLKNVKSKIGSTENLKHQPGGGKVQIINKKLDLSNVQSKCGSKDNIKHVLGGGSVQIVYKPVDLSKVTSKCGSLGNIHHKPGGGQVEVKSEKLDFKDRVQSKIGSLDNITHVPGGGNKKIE
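Quantitative HTS format: compounds meet 15 uM recombinant K18 P301L tau and Alexa 594-tau tracer in 100 mM sodium acetate pH 7; 20 uM heparin triggers fibrillization at 37 C over 6 hr; FP gives the signal.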
PLK1 PBD inh: PLK1 (human) polo-box domain binding inhibition. Plk1 PBD binding of FITC phosphopeptide, fluorescence polarization. 360,000 tested, 2.8% active. Potency, µM, for the others: max response, negative = inhibition, usual class: inhibitors. AID 720504. P53350; further: series mostly up to about 57 µM; nearly all actives have a fitted effect of over 65% in size
VDR inh: inhibitors of human vitamin D receptor | P11473 | VDR-SRC2-3 peptide fluorescence polarization, 2 h | Potency, µM, for inactives: max response, negative = inhibition, usual class: inhibitors | 400,000 tested, 0.93% active
Target sequence (P11473 whole entry, looked up): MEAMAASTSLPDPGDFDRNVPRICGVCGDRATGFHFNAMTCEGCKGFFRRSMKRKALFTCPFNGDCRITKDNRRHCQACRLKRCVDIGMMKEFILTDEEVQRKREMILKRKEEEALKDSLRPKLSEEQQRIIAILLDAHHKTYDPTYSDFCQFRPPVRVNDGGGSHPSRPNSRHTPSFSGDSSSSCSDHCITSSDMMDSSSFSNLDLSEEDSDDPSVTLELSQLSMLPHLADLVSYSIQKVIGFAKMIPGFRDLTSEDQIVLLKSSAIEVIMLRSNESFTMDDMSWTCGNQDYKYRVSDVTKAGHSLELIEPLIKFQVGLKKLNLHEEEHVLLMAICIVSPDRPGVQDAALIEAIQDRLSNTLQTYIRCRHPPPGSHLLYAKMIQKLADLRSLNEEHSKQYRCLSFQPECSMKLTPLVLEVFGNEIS
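Two reagent solutions held at 4 deg C in the dark were dispensed, compounds pinned at 23 nl, and the mixture incubated 2 h at room temperature. Read-out: fluorescence polarization of VDR–SRC2-3 peptide binding.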
Sfp PPTase inh: inhibitors of Bacillus subtilis Sfp phosphopantetheinyl transferase; Biochemical Sfp PPTase activity, qHTS; 310,000 tested, 3.5% active; AID 1490; Q9F4F7; Potency, µM, inactives show largest response in the series, negative = inhibition, hits mostly inhibitors;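 further: the enzyme is Sfp with the accession as filed and its product quenches rhodamine fluorescence; 0% = enzyme reaction without inhibitor and -100% = no enzyme wells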
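Reaction rates are the 30-min fluorescence difference (ex 525, em 598 nm) in wells containing 15 nM Sfp, 5 uM rhodamine-CoA and 12.5 uM BHQ-2-YbbR at pH 7.6 with 10 mM MgCl2.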
Tau fluor counter: counter-screen for tau fibril formation inhibitors; tau K18 P301L Alexa594 fluorescence, heparin fibrillization; Potency, µM (titrated, usually from 57.7 µM), without a hit: top-dose activity change, negative = decrease; 280,000 tested, 0.93% active; AID 1463; further: nearly all actives have a fitted effect of over 55% in size
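Human K18 P301L tau (15 uM unlabeled plus 0.24 uM Alexa 594-labeled, final) in 100 mM sodium acetate pH 7 was mixed with compound and 20 uM heparin and incubated 6 hr at 37 C.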
Tau ThT inhib: blocks human tau fibril formation measured by thioflavin T; recombinant tau K18 P301L, heparin-induced fibrillization, ThT fluorescence; Potency, µM (doses to about 57.4 µM), for the others: top-dose activity, negative = inhibition, actives largely listed as inhibitors; 270,000 tested, 2.1% active; AID 1460; further: nearly all actives have a fitted effect of over 55% in size
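Using a mix of unlabeled (15 uM) and Alexa 594-labeled (0.24 uM) tau K18 P301L, heparin-triggered fibrillization over 6 hr at 37 C was scored by ThT fluorescence.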
* hit, by the source's call; ? = inconclusive; . = no result shown; ! = a repeat was not active; [ ] = dose if it differs, or a comment. The call rests on the fitted dose curve; in most records, active means well fitted curve in the direction sought with a large enough effect; inconclusive means small, poorly fitted or top-dose-only effect, or another doubt; inactive means no such curve, though single readings can be large; an effect the other way counts as inactive or inconclusive. Unless noted, on the % scale 0 is the no-effect control and ±100 the full control effect; potency means the concentration at half of the fitted maximal effect.

SMILES	Tau FP inhib	PLK1 PBD inh	VDR inh	Sfp PPTase inh	Tau fluor counter	Tau ThT inhib
CCN(CC)c1cc2c(cc1F)c(=O)c(S(=O)(=O)c1cccc(C)c1)cn2C	2%	.	17%	.	11%	14%
C=CCN1C(=O)C2(NNc3ccccc3O2)c2ccccc21 (stereo not given)	4%	12%	2%	?	13µM*[quencher]	7.1µM*
N#C/C(=C\c1ccccc1)C(=O)NNS(=O)(=O)c1ccc(Br)cc1	.	21µM*	45µM*	.	.	.
COC(=O)C1=C(C)NC(=O)NC1c1ccc(N2CCC(c3ccccc3)=N2)cc1 (stereo not given)	8%	27µM*	?	-14%	-20%	-9%
CCOC(=O)c1c(-c2ccc(C)o2)csc1NC(=S)NC(=O)c1ccccc1Br	-15%	-16%	-5%	3.5µM*	-22%	?
COCCCn1c(-c2ccco2)nc2ccccc2c1=O	7%	-8%	-7%	17%	-2%	-9%
O=[N+]([O-])c1ccc(C2NS(=O)(=O)N=C3CCCCCN32)cc1 (stereo not given)	-7%	-4%	?	50µM*	3%	-17%
CCCNC(=O)c1nc(C)n(-c2cc(Cl)ccc2Cl)n1	4%	21µM*	0%	-1%	4%	2%
CCOC(=O)c1c(NC(=O)C2C3CCC(O3)C2C(=O)O)sc2c1CCC(CC)C2 (stereo not given)	0%	?	-5%	3%	7%	-7%
Cc1cccc(N(C)c2cc(C)nc3nc(C)nn23)c1	8%	30µM*	-15%	8%	10%	9%
CN(C)S(=O)(=O)N1CCC(Oc2ccc(C(=O)NC3CCCCC3)cc2)CC1	1%	-13%	1%	4%	-13%	-11%
Cc1cc(Cl)ccc1-n1c(-c2cccnc2)n[nH]c1=S	-2%	-12%	2%	18µM*	-7%	-12%
CCc1ccc(C(=O)c2cnc3ccc(F)cc3c2S(=O)(=O)c2ccccc2)cc1	-14%	.	-11%	.	-22%	-15%
CC1(OC(=O)C2CCCC2)C(=O)C=C2C=C3CCCN3C=C2C1=O (stereo not given)	-6%[11.6 µM]	.	.	0%	-10%[11.6 µM]	-16%[11.5 µM]
COc1ccc(CN2CCN(Cc3ccc(Br)cc3)CC2)c(OC)c1OC	.	-11%	-11%	79µM*	.	.
O=C1CCCC2=C1C(c1ccc(O)cc1)c1c(ccc3ccccc13)N2 (stereo not given)	10%	1%	8%	50µM*	?	?
COc1ccccc1NS(=O)(=O)c1cc(N)ccc1N1CCCC1	.	6.7µM*	89µM*	.	.	.
Cc1ccc(NC(=O)Cc2ccccc2F)cc1S(=O)(=O)N1CCCCCC1	.	4%	-14%	.	.	.
O=C(O)/C=C/C(=O)NCc1ccccc1	-1%	6%	-13%	2%	-6%	-2%
CCOC(=O)c1c(C)nc(C)c(C(=O)OCC)c1-c1ccccc1	?	-6%	-5%	45µM*	-28%	-9%
Cn1c(COc2ccccc2O)[n+](C)c2ccccc21	.	3%	0%	18%	.	.
Cc1ccc2cc(CN(CC3CCCO3)C(=O)C(C)C)c(=O)[nH]c2c1 (stereo not given)	1%	-9%	-10%	17%	-4%	-5%
CCOC(=O)c1ccccc1NC(=O)CSc1cc(C)[nH]c(=O)n1	6%	.	15%	.	4%	-5%
CC(C(=O)C12CC3CC(CC(C3)C1)C2)N1CCOCC1 (stereo not given)	.	21µM*	?	6%	.	.
Cc1cc(C)nc(SCC(=O)Oc2ccc3oc(=O)cc(C)c3c2)n1	6%	27µM*	-9%	6%	4%	?
SMILES	Tau FP inhib	PLK1 PBD inh	VDR inh	Sfp PPTase inh	Tau fluor counter	Tau ThT inhib
COc1ccc(-c2cc(-c3cc(C)ccc3O)[nH]n2)cc1	?	-9%	9%	-2%	16µM*[quencher]	?
CC(C)CC(NC(=O)/C(=C/c1ccco1)NC(=O)c1ccc(Br)o1)C(=O)O (stereo not given)	.	-20%	-4%	-16%	.	.
CCOC(=O)C1(C)CCN1C(=O)c1ccc(F)c(Cl)c1 (stereo not given)	.	-2%	.	.	.	.
CC(=O)c1ccc(N2CCN(C(=O)c3cc4c(s3)-c3ccccc3OC4)CC2)cc1	-1%	.	10%	.	-26%	?
Cc1ccc(C)c(S(=O)(=O)c2nnn3c2nc(Nc2ccc(F)c(Cl)c2)c2sccc23)c1	14µM*	.	6%	.	?	?
O=C1NC2c3c(Cl)sc(Cl)c3C(=O)C2O1 (stereo not given)	.	15µM*	?	.	.	.
CC(=O)Nc1ccc(S(=O)(=O)Oc2ccc(C(=S)N3CCC(O)CC3)cc2)cc1	-9%	?	-7%	56µM*	-4%	2%
Cc1cc(C)c2c(=O)[nH]c(SCc3ccc([N+](=O)[O-])cc3)nc2n1	-7%	-2%	-5%	1%	-16%	-12%
O=C1N=C(O)CN1/N=C\c1ccc(-c2ccc([N+](=O)[O-])cc2)o1	3%	.	-19%	-3%	-10%	14µM*
Nc1ccc2oc(-c3cc(Br)ccc3Cl)nc2c1	2%	30µM*	-25%	10%	?	-28%
O=C1c2cccc3cc([N+](=O)[O-])cc(c23)C(=O)N1CCN1CCCC1	13%	-12%	9%	-2%	?	.
O=C(CC1Nc2cccc3cccc(c23)NC1=O)Nc1ccccc1 (stereo not given)	0%	-7%	3%	18µM*	8%	9%
CC1=C(C(=O)O)N2C(=O)C(NC(=O)C(N)c3ccc(O)cc3)C2SC1 (stereo not given)	?	.	?	-82%	?	28µM*
CN(Cc1ccccc1)C(=O)c1ccc2c(c1)OCO2	2%	-5%	-15%	12%	-1%	4%
O=C(c1cc(C(F)(F)F)cc(C(F)(F)F)c1)N1CCC2(CC1)CCN(c1ccccc1)CC2	.	.	-1%	17%	.	.
COCCN(C(=O)Cc1ccc(OC)c(OC)c1)c1nc(-c2cc(OC)ccc2OC)cs1	.	1%	-3%	2%	.	.
O=C(O)C1CN(c2ncccc2[N+](=O)[O-])C1	-7%	13µM*	?	20%	-4%	-3%
COc1ccc(N2CCN(c3cncc(C)n3)CC2)cc1	.	-2%	.	.	.	.
